TWEAK-Fn14 inh = inhibitors of TWEAK-Fn14 signaling, primary screen, luciferase reporter cells, uHTS. 360,000 tested, 2% active. AID 1159606, 2016. TWEAK-stimulated Fn14 reporter cells, luciferase luminescence, 8 h. inhibition, % at 10 µM; in the data active = inhibition above about 50%
TROY NFkB inh = inhibitors of TROY-driven NF-kB signaling, primary screen, Q293 LMP1-TROYcd cells, NF-kB luciferase, uHTS | 360,000 tested, 0.98% active | Q293 LMP1-TROYcd NF-kB luciferase reporter, 4 h | inhibition, % at 10 µM;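 active = compounds whose plate-normalised and pattern-corrected inhibition of the luciferase reporter signal at the single screening dose is 50% or more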
MITF TRPM1 inh = inhibitors of MITF-dependent TRPM1 promoter reporter, primary screen, cell-based, SK-MEL-5, single point, luciferase | SK-MEL-5 TRPM1 promoter luciferase, 24 h | inhibition, % at 12.5 µM | 330,000 tested, 0.83% active | AID 488899, 2010;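 active = mean inhibition across replicates of 60% or more, whatever share of single replicates reaches that level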
EBV LMP1 NFkB = EBV LMP1-driven NF-kappaB luciferase reporter inhibitors, primary screen, cell-based, luminescence, single point; LMP1-induced NF-kappaB luciferase reporter cells; inhibition, % at 12.5 µM; 350,000 tested, 0.69% active; in the data active = inhibition above about 41%
Shn3 inh set2 = reduction of Shn3 3'UTR firefly luciferase signal, primary screen, Schnurri-3 inhibitor project, cell-based, Clone20 osteoblasts, set 2; inhibition, % at 12.5 µM; AID 588674, 2011; 360,000 tested, 0.52% active; Clone20 osteoblast Shn3 3'UTR firefly luciferase, 24 h;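 active = mean inhibition of at least 75% with every replicate also reaching 75%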
HIF-2a inh = HIF-2a reporter inhibitors, primary screen, luminescence, 786-0 RCC cells; inhibition, % at 18.8 µM; 360,000 tested, 0.72% active; 786-0 RCC cells HIF-2a reporter, luciferase luminescence, overnight;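 active = inhibition of the luminescence signal of 40% or more relative to plate controls, in a single-dose primary screen at 18.75 µM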
Numbers stand for hits; n = inactive; u = inconclusive; x = no result given; ! = not active in a repeat. Only some compounds are listed: those with a hit (about 3.4% of all), similar ones and a draw of the others.

SMILES | TWEAK-Fn14 inh | TROY NFkB inh | MITF TRPM1 inh | EBV LMP1 NFkB | Shn3 inh set2 | HIF-2a inh
O=C1CCc2cccc(O)c2N1 | n | n | n | n | 94 | n
COc1ccc2[nH]c3c(c2c1)CC(C)NC3=O (centres undefined) | 71.4 | n | n | n | n | n
Cc1cccc(OCC(=O)NNc2c3ccccc3nc3ccccc23)c1 | n | n | n | n | n | n
CCCCCn1c2c(c(=N)c3ccccc31)CCC2 | n | n | n | n | n | n
COc1ccc(S(=O)(=O)N2CCCC(C(=O)NCc3ccco3)C2)cc1OC (centres undefined) | n | n | n | n | n | n
Brc1ccc(-c2ncc(-c3ccccc3)cn2)cc1 | 52 | n | n | n | n | n
Fc1ccc(-c2noc(-c3ccc4c(c3)CCO4)n2)cc1 | 61 | n | n | n | n | n
O=C(Nc1cccc(-c2nc3ccccc3s2)c1)c1ccc2c(c1)OCO2 | n | n | n | n | n | n
Cc1noc(C)c1COC(=O)c1cccc(S(=O)(=O)N2CCOCC2)c1 | n | n | n | n | n | n
CCN(CC(=O)NC(C)(C)C)C(=O)c1cccc(S(=O)(=O)N2CC3(C)CC2CC(C)(C)C3)c1 (centres undefined) | n | n | x | n | n | n
COc1ccc2c(c1)CCCC21NC(=O)N(CC(=O)N2CC(C)OC(C)C2)C1=O (centres undefined) | n | n | n | n | n | n
Cc1cccc(C(=O)O/N=C(\N)Cc2ccc([N+](=O)[O-])cc2)c1 | n | n | n | n | n | n
COc1ccc(C(C#N)=C2C=C(Cl)C(=NO)C=C2Cl)cc1 | 75.0 | n | x | n | n | n
Oc1c(N=NC(=S)Nc2ccccc2F)c2ccccc2n1Cc1ccccc1 | n | n | n | 45 | n | n
COC(=O)C1=C(C)N(Cc2ccccc2)C(=NCc2ccccc2)N[C@H]1c1ccccc1 | n | n | 83 | n | n | n
O=C(N=Nc1c(O)[nH]c2ccccc12)c1cccc(S(=O)(=O)N2CCCCC2)c1 | n | n | n | n | n | n
Cc1ccc2c(C)c(C(=O)Nc3cccnc3)oc2c1 | n | n | n | n | n | n
Nc1ccc(C23CC4CC(CC(CO)(C4)C2)C3)cc1 | n | n | n | n | n | n
COc1cccc(/C=C/C(=O)OCC(=O)c2ccccc2)c1OC | 64.5 | 51.0 | n | n | n | n
Cc1cc(C)n2nc(C(=O)N3CCCC(Nc4ccc(F)c(F)c4)C3)cc2n1 (centres undefined) | n | n | n | n | n | n
CN(C)S(=O)(=O)c1cccc(NC(=O)C2CCN(S(=O)(=O)c3cccs3)CC2)c1 | n | n | n | n | n | n
O=C(/C=C/c1ccc(Br)cc1)c1ccc(NC(=O)c2ccco2)cc1 | n | n | n | n | n | n
CCN1/C(=C/c2ccc3ccccc3[n+]2CC)C=Cc2ccccc21 | 55.5 | 52.1 | 101.6 | 52.6 | 91.1 | 66.2
Nc1nc(SCC(=O)C23CC4CC(CC(C4)C2)C3)n[nH]1 | 72 | x | n | n | n | n
COc1ccc(CNC(=O)C2CC(=O)N(c3ccc(OCC(=O)N4CCCCC4)cc3)C2)cc1 (centres undefined) | n | 58 | n | n | n | n
SMILES | TWEAK-Fn14 inh | TROY NFkB inh | MITF TRPM1 inh | EBV LMP1 NFkB | Shn3 inh set2 | HIF-2a inh
COc1cccc(CNc2nc3cc(-c4cccc(C(=O)NCCO)c4)sc3c(=O)n2C)c1 | n | n | x | x | n | n
COc1cccc(S(=O)(=O)Nc2ccc3c(c2)OCCO3)c1 | 76.3 | 52.1 | n | n | n | n
COc1cc(/C=N/NC(=O)c2sc(N)c(C#N)c2C)ccc1O | 51.9 | n | n | n | n | n
N#CCN(C(=O)CSc1nnc(C2CC2)n1C1CC1)c1ccccc1 | n | n | x | n | n | n
Cc1ccc(NC(=O)CSCC(=O)NC2(C)CCS(=O)(=O)C2)cc1 (centres undefined) | n | n | n | n | n | n
O=C(Cn1nnc(-c2ccc(F)cc2)n1)Nc1cccc(S(=O)(=O)N2CCCC2)c1 | n | n | n | n | n | n
COc1ccc(CC(C)NCC(O)c2ccc(O)c(NC=O)c2)cc1 (centres undefined) | n | n | n | 61.1! | n | n
COCC(=O)N1CCC(Oc2ccc(C(=O)N3C[C@@H]4CCC[C@H]3C4)cc2)CC1 | n | n | n | n | n | n
O=C(Nc1cccc(-c2cnc3ccccc3n2)c1)c1ccco1 | n | x | n | n | n | n
COc1ccc(CC(=O)N/N=C/c2cc(Br)cs2)cc1OC | 67 | n | n | n | n | n
CCOC(=O)c1c(C)[nH]c(C)c1C(=O)COC(=O)c1nn(CC)c(=O)c2ccccc12 | n | n | x | n | n | n
CCOc1cccc(Nc2ccc([N+](=O)[O-])cn2)c1 | n | n | n | n | n | n
O=[N+]([O-])c1ccc(-c2ccc(C=Nc3cccc4ccccc34)o2)cc1 | 62 | 63 | n | n | n | n
Cc1ccccc1OCC(=O)NNC(=O)C1CCN(c2ncnc3sc(C)c(C)c23)CC1 | n | 53 | n | n | n | n
Nc1ccc(-c2nc3ccc(C(=O)O)cc3s2)cc1 | 97 | n | 115 | 78 | n | 88
Cc1ccnc(Nc2ccc(CCO)cc2)n1 | n | n | x | x | n | n
COc1ccc(Nc2ccc3c(c2)=NC2(CCCCC2)[N+]=3[O-])cc1 | n | n | 86 | u | n | n
CN(NS(=O)(=O)c1ccc(Br)cc1)c1nc(C(F)(F)F)nc2ccccc12 | n | 58 | n | n | n | n
O=C(CCc1nc(-c2ccccc2F)no1)Nc1ccc(Oc2ccccc2)cc1 | 52 | n | n | n | n | n
C/C(=N\NC(=O)C1(C)CC1(Br)Br)c1cccc(NC(=O)c2ccc(C)o2)c1 (centres undefined) | 56 | n | n | n | n | n
Cc1c(N/N=C(\C#N)C(=O)c2ccc(Cl)cc2)c(=O)n(-c2ccccc2)n1C | n | n | n | n | 90 | n
O=C(Nc1nc2cc3c(cc2s1)OCCO3)c1cccs1 | 89 | 61 | n | n | n | n
COc1ccc(/C=C/C(=O)c2ccc(NC3=NCCCS3)cc2)cc1OC | 72 | n | n | n | n | n
CCOC(=O)/C(C#N)=C/c1c[nH]c2ccccc12 | n | n | n | n | n | n
CC(=O)Nc1ccc(NC(=O)C(C)Sc2nnc(C3CC3)n2-c2ccccc2)cc1 (centres undefined) | n | n | n | n | n | n
CCc1ccc(NCc2nc3ccccc3c(=O)[nH]2)cc1 | n | 67.1 | n | n | n | n
CC(C)(O)CC[C@@H](O)[C@](C)(O)[C@H]1CC[C@@]2(O)C3=CC(=O)[C@@H]4C[C@@H](O)[C@@H](O)C[C@]4(C)[C@H]3CC[C@]12C | n | n | n | n | n | n
